From PubChem BioAssay come the findings set out here.

Assay [1] in a line: antimalarial activity against Dd2 strain (AID 2302;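 active = growth inhibition above 50% at the single 2 µM test dose, taken to imply half-maximal potency below 2 µM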;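 also: 0% = DMSO untreated growth and 100% = chloroquine plus artemisinin killed control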). Conditions: P. falciparum Dd2 in RBCs, LDH growth readout, 72 h; at 2 µM; active compounds read high.
The nature of assay [2]: human hepatoma cell viability loss – ATP luminescence, cytotoxicity control for P. falciparum antimalarial project, primary screen (AID 2303;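 active = inhibition above 50%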;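 also: 0% = DMSO wells and 100% = digitonin-killed cells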). Conditions: HepG2 viability, 24-48 h, at 10 µM, active compounds read high.
The target in assay [3] is L-lactate dehydrogenase (Plasmodium falciparum (isolate CDC / Honduras)) (UniProt Q27743). Description: PfLDH activity inhibition – cell lysate, 3D7 strain, counter-screen for P. falciparum growth inhibition project (AID 2304).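 Also: 0% = vehicle and 100% = reference inhibitor.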 Conditions: P. falciparum 3D7 crude extract, LDH APAD/NBT absorbance; at 2 µM; active compounds read high.
Sequence of L-lactate dehydrogenase (Plasmodium falciparum (isolate CDC / Honduras)) (Q27743 whole entry, looked up): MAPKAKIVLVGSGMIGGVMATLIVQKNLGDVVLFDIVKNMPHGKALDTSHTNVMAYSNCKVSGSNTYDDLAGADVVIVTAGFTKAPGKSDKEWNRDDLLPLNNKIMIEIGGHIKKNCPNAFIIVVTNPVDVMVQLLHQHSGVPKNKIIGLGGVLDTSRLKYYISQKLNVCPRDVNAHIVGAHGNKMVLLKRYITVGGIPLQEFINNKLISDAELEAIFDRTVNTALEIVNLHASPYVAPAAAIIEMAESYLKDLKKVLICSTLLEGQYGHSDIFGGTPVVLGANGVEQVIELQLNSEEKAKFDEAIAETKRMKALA
Assay [4] can be described thus: inhibition of 3D7 malaria parasite growth – strain 3D7 (AID 2306).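 Also: 0% = DMSO wells and 100% = chloroquine plus artemisinin control wells.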 Conditions: P. falciparum 3D7 erythrocytic growth, LDH absorbance, 72 h; at 2 µM; active compounds read high.
Assay [5] has as its target Calcium-dependent protein kinase 1 (Plasmodium falciparum (isolate 3D7)) (UniProt P62344). Description: PfCDPK1 kinase inhibitors, biochemical, TCAMS library (AID 1159585; cut-off not given, nearly all actives have IC50 up to about 0.98 µM;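 also: inhibitors leave more ATP so luminescence rises with inhibition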). Conditions: recombinant PfCDPK1, Kinase-Glo ATP depletion luminescence.
Assay [6] addresses Plasmodium falciparum protein kinase 6 (PK6, PF3D7_1337100) (UniProt Q8IDW1). Put plainly: PfPK6 kinase inhibitors, biochemical, TCAMS library (AID 1159586). Conditions: recombinant PfPK6, Kinase-Glo ATP depletion luminescence. A general note: In Kinase-Glo more light means more ATP remaining.
The target in assay [7] is Protein kinase 7 (PK7), Plasmodium falciparum 3D7 (PF3D7_0213400) (UniProt Q7YTF7). Put plainly: inhibition of Plasmodium PK7 catalytic activity – biochemical, TCAMS antimalarial set, Kinase-Glo luminescence (AID 1159587). Conditions: recombinant PfPK7, Kinase-Glo ATP depletion luminescence.
Sequence of Protein kinase 7 (PK7), Plasmodium falciparum 3D7 (PF3D7_0213400) (Q7YTF7 1-343): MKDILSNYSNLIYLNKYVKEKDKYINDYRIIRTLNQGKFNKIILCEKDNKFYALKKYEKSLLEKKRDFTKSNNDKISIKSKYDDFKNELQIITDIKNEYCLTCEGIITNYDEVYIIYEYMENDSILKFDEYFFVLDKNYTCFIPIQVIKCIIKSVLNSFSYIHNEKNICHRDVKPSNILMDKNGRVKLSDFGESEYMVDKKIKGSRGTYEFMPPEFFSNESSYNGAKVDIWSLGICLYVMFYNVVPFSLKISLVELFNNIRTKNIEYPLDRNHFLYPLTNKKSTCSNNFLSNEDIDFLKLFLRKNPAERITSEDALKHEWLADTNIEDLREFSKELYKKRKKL
In assay [8] the target is Calcium-dependent protein kinase 4 (Plasmodium falciparum (isolate 3D7)) (UniProt Q8IBS5). Put plainly: PfCDPK4 kinase inhibitors, biochemical, TCAMS library (AID 1159588; cut-off not given, nearly all actives have IC50 up to about 0.91 µM). Conditions: recombinant PfCDPK4, Kinase-Glo ATP depletion luminescence.
Sequence of Calcium-dependent protein kinase 4 (Plasmodium falciparum (isolate 3D7)) (Q8IBS5 whole entry, looked up): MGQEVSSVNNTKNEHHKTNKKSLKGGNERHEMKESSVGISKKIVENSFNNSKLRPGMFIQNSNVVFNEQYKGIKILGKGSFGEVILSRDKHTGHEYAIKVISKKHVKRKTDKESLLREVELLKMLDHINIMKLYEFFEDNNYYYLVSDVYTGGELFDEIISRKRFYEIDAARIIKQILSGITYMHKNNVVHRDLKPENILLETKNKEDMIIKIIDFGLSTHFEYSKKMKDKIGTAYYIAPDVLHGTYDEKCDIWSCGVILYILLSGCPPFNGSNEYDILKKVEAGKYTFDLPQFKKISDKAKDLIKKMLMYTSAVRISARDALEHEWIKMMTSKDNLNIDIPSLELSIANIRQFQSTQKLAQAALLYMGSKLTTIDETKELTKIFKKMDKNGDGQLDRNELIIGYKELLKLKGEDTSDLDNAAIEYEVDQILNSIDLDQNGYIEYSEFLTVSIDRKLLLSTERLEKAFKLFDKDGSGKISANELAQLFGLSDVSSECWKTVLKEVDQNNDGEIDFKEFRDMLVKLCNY

The structures appear in SMILES notation. Unmarked numbers belong to inactive results. For some of these results: Entries with a potency or affinity are not part of this list. Activity calls are given as the source filed them. Unless noted, no rule for the calls is given here.

Sequence of Plasmodium falciparum protein kinase 6 (PK6, PF3D7_1337100) (Q8IDW1 1-305): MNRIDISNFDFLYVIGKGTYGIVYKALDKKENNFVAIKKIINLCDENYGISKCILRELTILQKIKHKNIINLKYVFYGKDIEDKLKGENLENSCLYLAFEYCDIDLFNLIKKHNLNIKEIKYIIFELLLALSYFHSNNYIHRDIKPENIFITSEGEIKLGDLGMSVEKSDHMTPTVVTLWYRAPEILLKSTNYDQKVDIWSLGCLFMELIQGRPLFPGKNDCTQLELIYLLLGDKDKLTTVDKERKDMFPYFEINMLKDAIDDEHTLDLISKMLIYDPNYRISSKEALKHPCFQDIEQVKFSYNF
Sequence of Calcium-dependent protein kinase 1 (Plasmodium falciparum (isolate 3D7)) (P62344 whole entry, looked up): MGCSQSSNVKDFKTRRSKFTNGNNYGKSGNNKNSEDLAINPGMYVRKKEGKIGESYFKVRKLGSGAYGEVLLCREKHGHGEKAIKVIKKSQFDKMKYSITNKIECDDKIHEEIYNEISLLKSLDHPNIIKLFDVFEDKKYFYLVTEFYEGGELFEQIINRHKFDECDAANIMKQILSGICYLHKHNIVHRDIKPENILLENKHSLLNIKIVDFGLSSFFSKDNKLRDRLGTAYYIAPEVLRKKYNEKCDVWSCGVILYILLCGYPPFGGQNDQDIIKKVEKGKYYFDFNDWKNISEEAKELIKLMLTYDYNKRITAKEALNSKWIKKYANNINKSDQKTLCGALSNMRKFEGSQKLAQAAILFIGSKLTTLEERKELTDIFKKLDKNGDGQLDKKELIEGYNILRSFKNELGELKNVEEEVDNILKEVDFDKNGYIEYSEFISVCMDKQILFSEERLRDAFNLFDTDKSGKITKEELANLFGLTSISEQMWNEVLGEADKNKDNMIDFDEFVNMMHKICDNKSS

Consider `Cc1cc(C)cc(OCC(O)CN(Cc2cc(Cl)cc(Cl)c2)C(=O)Nc2ccc([N+](=O)[O-])cc2)c1` (stereo not given), for which the growth inhibition was 38% in assay [1] and 95% (active) in assay [4]. The results for the inhibition in assay [2] and in assay [3] were -3% and 4%, respectively. In addition, the outcome in assay [5], in assay [6], in assay [7] and in assay [8] was inactive.
As for `CCCN(CC1CC1)c1ncc(-c2cccc(CNCCC3CCCN3C)c2)cn1` (stereo not given), the growth inhibition is 43% in assay [1] and 98% (active) in assay [4]. For the same molecule, the inhibition (usually the drop in the measured response relative to a control, in per cent) was 77% (active) in assay [2] and 7% in assay [3]. Besides, the result in assay [5], in assay [6], in assay [7] and in assay [8] was inactive.
Turning to `O=C(NCCCCN1CCC(c2nc3ccccc3s2)CC1)c1cc2ccccc2[nH]1`, the growth inhibition is 64% (active) in assay [1] and 86% (active) in assay [4]. Moreover, the inhibition is 43% in assay [2] and -5% in assay [3]. Also, the outcome in assay [5], in assay [6], in assay [7] and in assay [8] was inactive.
`COc1ccc(-c2cnc(NCc3ccccc3)nc2)cc1CNC1CCN(C)CC1`: the growth inhibition in assay [1] was 64% (active); in assay [4], 96% (active). Further, the inhibition in assay [2] is 19%; in assay [3] it was 1%. Besides, the outcome in assay [5], in assay [6], in assay [7] and in assay [8] was inactive.
In the case of `NC(=NCc1ccc(Cl)c(Cl)c1)NC(=NCCCCCCN=C(NC(N)=NCc1ccc(Cl)c(Cl)c1)N1CCCCC1)N1CCCCC1`, the results for the growth inhibition in assay [1] and in assay [4] were 99% (active) and 100% (active), respectively. For the same molecule, the inhibition is 6% in assay [2] and -5% in assay [3]. The result in assay [5], in assay [6], in assay [7] and in assay [8] was inactive.
`O=C(NCCNc1ccnc(Nc2ccc(F)cc2)n1)Nc1ccccc1F`: the growth inhibition was 4% in assay [1] and 93% (active) in assay [4]. Moreover, the inhibition in assay [2] is 22%; in assay [3], 5%. For the same molecule, the outcome in assay [5], in assay [6], in assay [7] and in assay [8] was inactive.
As for `C=CCn1c(Cc2ccccc2)nnc1Sc1ccc(C#N)c([N+](=O)[O-])c1`, the growth inhibition in assay [1] was 43%; in assay [4] it was 86% (active). Further, the inhibition in assay [2] was 7%; in assay [3], 2%. In addition, the outcome in assay [5], in assay [6], in assay [7] and in assay [8] was inactive.
As to `CO/C(=C\C=C\c1cc2cc(Cl)c(Cl)cc2[nH]1)C(=O)NC1CCN(CCOc2ccccc2)CC1`, the growth inhibition in assay [1] was 94% (active); in assay [4] it was 101% (active). Moreover, the inhibition is 35% in assay [2] and -3% in assay [3]. The outcome in assay [5], in assay [6], in assay [7] and in assay [8] was inactive.
With `Cc1cc(NC2CCCC2)nc(Nc2ccc(F)cc2)n1`, the growth inhibition in assay [1] was 74% (active); in assay [4] it was 100% (active). Further, the inhibition in assay [2] is 22%; in assay [3], -3%. Besides, the result in assay [5], in assay [6], in assay [7] and in assay [8] was inactive.
Turning to `CCCCCC(C)(C)NC[C@@H](O)[C@H](Cc1ccccc1)NC(=O)c1cc(NCC)cc(N2CCCC2=O)c1`, the growth inhibition in assay [1] is 97% (active); in assay [4] it was 99% (active). The inhibition is 9% in assay [2] and -5% in assay [3]. The result in assay [5], in assay [6], in assay [7] and in assay [8] was inactive.
On to `CCOC(=O)c1ccc2nc(-c3ccc(C(=O)NCc4ccc(C(C)(C)C)cc4)cc3)[nH]c2c1`, for which the figures for the growth inhibition in assay [1] and in assay [4] were 34% and 94% (active), respectively. For the same molecule, the inhibition is -9% in assay [2] and -3% in assay [3]. For the same molecule, the result in assay [5], in assay [6], in assay [7] and in assay [8] was inactive.
Consider `CN(CC(=O)Nc1ccc(F)cc1)C(=O)c1ccc(-c2ccc(F)cc2)o1`, for which the growth inhibition was 84% (active) in assay [1] and 89% (active) in assay [4]. Further, the inhibition was 3% in assay [2] and -2% in assay [3]. In addition, the result in assay [5], in assay [6], in assay [7] and in assay [8] was inactive.
Regarding `CCCCC(=O)Nc1nonc1-c1ccc(OCC)c(OCC)c1`, the growth inhibition in assay [1] is 95% (active); in assay [4] it was 101% (active). For the same molecule, the inhibition was 9% in assay [2] and -1% in assay [3]. Moreover, the outcome in assay [5], in assay [6], in assay [7] and in assay [8] was inactive.
Regarding `CN(C)S(=O)(=O)c1ccc(N2CCN(CCC3(c4cccc(F)c4)CCN(C(=O)C(C)(C)C)CC3)CC2)c2nonc12`, the results for the growth inhibition in assay [1] and in assay [4] were 85% (active) and 91% (active), respectively. The inhibition is 8% in assay [2] and -1% in assay [3]. Also, the outcome in assay [5], in assay [6], in assay [7] and in assay [8] was inactive.
Turning to `Cc1cccc2[nH]c(-c3ccc(-c4cccc(CN5CCCCC5)c4)s3)nc12`, the results for the growth inhibition in assay [1] and in assay [4] were 92% (active) and 100% (active), respectively. For the same molecule, the inhibition was 11% in assay [2] and -2% in assay [3]. Further, the result in assay [5], in assay [6], in assay [7] and in assay [8] was inactive.
For `COc1ccc(N2CCN(CCCOc3ccc(NC(=O)c4cc(Cl)cc(Cl)c4)cc3)CC2)c(OC)c1`, the growth inhibition was 41% in assay [1] and 100% (active) in assay [4]. The inhibition is 38% in assay [2] and 2% in assay [3]. The outcome in assay [5], in assay [6], in assay [7] and in assay [8] was inactive.
Turning to `N#Cc1cccc(C(=O)NC2CCN(c3ccnc(Nc4ccc(F)cc4)n3)C2)c1` (stereo not given), the figures for the growth inhibition in assay [1] and in assay [4] were 91% (active) and 98% (active), respectively. Further, the inhibition in assay [2] was 4%; in assay [3], -8%. Besides, the outcome in assay [5], in assay [6], in assay [7] and in assay [8] was inactive.
`COc1ccc2nccc(NCC3(O)CCC(NCc4cc5c(cn4)OCCO5)CC3)c2n1` (stereo not given): the growth inhibition in assay [1] was 23%; in assay [4], 99% (active). In addition, the inhibition is 15% in assay [2] and -3% in assay [3]. Moreover, the result in assay [5], in assay [6], in assay [7] and in assay [8] was inactive.
Take `CCn1c(-c2cc(C)on2)nc2cnc(Oc3ccc(C(=O)N4CC(=O)N(C)C4C(C)(C)C)cc3)cc21` (stereo not given): the growth inhibition was 57% (active) in assay [1] and 81% (active) in assay [4]. Besides, the values for the inhibition in assay [2] and in assay [3] were 44% and 4%, respectively. The outcome in assay [5], in assay [6], in assay [7] and in assay [8] was inactive.
As for `CN(C)CCCOc1c(C(C)(C)C)cc(-c2cc(C(C)(C)C)c(OCCCN(C)C)c(C(C)(C)C)c2)cc1C(C)(C)C`, the growth inhibition is 99% (active) in assay [1] and 100% (active) in assay [4]. The figures for the inhibition in assay [2] and in assay [3] were 25% and 0%, respectively. The outcome in assay [5], in assay [6], in assay [7] and in assay [8] was inactive.
